This excerpt belongs to a sample that is enriched for hits.
miR122 inh = activators of miR-122 sensor in Huh7 cells; Huh7 psiCHECK-miR122 Renilla luciferase sensor, 48 h; activation, % at 12.5 µM; 0.14% of 340,000 active; AID 623901;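 active = mean activation of 30% or more, with every replicate also reaching 30%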;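 also: 0% = median of neutral control wells and 100% = median of positive control wells; higher luciferase signal means stronger suppression of miR-122 activity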
* hit, by the source's call.

SMILES	miR122 inh
C/C=C/c1ccc2c(c1)O[C@H](CN(C)C(=O)Cc1cccnc1)[C@H](C)CN([C@H](C)CO)S2(=O)=O	43*
C[C@@H]1CCCCO[C@H](CN(C)CC2CCCCC2)[C@H](C)CN([C@@H](C)CO)C(=O)c2cc(NC(=O)Nc3ccc(C(F)(F)F)cc3)ccc2O1	32*
CCOC(=O)c1ccc(NC(=O)c2ccc(CN3CCOCC3)cc2)cc1	38*
C/C=C/c1ccc2c(c1)O[C@@H](CN(C)C(=O)Cc1ccccn1)[C@@H](C)CN([C@@H](C)CO)S2(=O)=O	0
C[C@H](CO)N1C[C@H](C)[C@H](CN(C)Cc2ccccn2)Oc2cc(-c3cncnc3)ccc2S1(=O)=O	10
C[C@H](NC(=O)C[C@H]1CC[C@@H]2[C@@H](COc3ccc(NS(=O)(=O)c4ccc(Cl)cc4)cc3C(=O)N2C)O1)c1ccccc1	45*
Cc1ccc(S(=O)(=O)N(C)C[C@H]2Oc3cc(C#CC4CCCC4)ccc3S(=O)(=O)N([C@@H](C)CO)C[C@@H]2C)cc1	-62
COc1cccc(-c2cnc3c(c2)C(=O)N([C@H](C)CO)C[C@H](C)[C@H](CN(C)S(=O)(=O)c2ccc(C)cc2)O3)c1	-1
O=C(N/N=C/c1sc2ccccc2c1O)c1ccccc1	41*
CCCNC(=O)N(C)C[C@H]1Oc2ncc(C#C[C@H](C)O)cc2C(=O)N([C@@H](C)CO)C[C@@H]1C	2
CCC(=O)Nc1ccc2c(c1)OC[C@@H](C)NC[C@H](C)[C@@H](OC)CN(C)C2=O	-2
Oc1ccc2ccccc2c1/C=N/Nc1nnc(-c2ncc[nH]2)c2ccccc12	61*
COCC(=O)Nc1ccc2c(c1)OC[C@@H](C)N(C(C)=O)C[C@@H](C)[C@H](OC)CN(C)C2=O	-3
CC(C)NC(=O)N(C)C[C@@H]1Oc2cc(C3=CCCCC3)ccc2S(=O)(=O)N([C@@H](C)CO)C[C@@H]1C	1
C[C@H](CO)N1C[C@H](C)[C@H](CN(C)CC2CCOCC2)Oc2ncc(-c3cncnc3)cc2C1=O	-1
Cc1cc(CN(C)C(=O)c2cc(COc3ccc4ncccc4c3)on2)on1	35*
C[C@@H]1CN([C@H](C)CO)C(=O)c2cc(C#CCN(C)C)cnc2O[C@@H]1CN(C)C(=O)Cc1ccncc1	-3
CCCNC(=O)N(C)C[C@@H]1Oc2cc(C#Cc3cccc(F)c3)ccc2S(=O)(=O)N([C@H](C)CO)C[C@@H]1C	-5
COc1ccc(C(=O)N2C[C@H]3[C@@H](c4ccccc42)[C@@H](CO)N3C(=O)c2ccc(F)cc2)cc1	-92
CCC(=O)Nc1ccc2c(c1)OC[C@H](C)N(CCC(F)(F)F)C[C@H](C)[C@H](OC)CN(C)C2=O	-3
O=C1NC(=O)/C(=C\c2ccccc2OCc2ccc([N+](=O)[O-])cc2)N1	37*
C[C@H](CO)N1C[C@H](C)[C@H](CN(C)Cc2ccc(C(=O)Nc3ccccc3N)cc2)Oc2ccc(NC(=O)Nc3ccc(F)cc3)cc2CC1=O	-267
C[C@H](CO)N1C[C@H](C)[C@H](CN(C)S(=O)(=O)c2ccc(Cl)cc2)Oc2ccc(NC(=O)Nc3ccc(C(F)(F)F)cc3)cc2CC1=O	-94
C[C@@H]1CN([C@@H](C)CO)S(=O)(=O)c2ccc(Br)cc2O[C@H]1CN(C)S(=O)(=O)c1cccc(F)c1	-1
C[C@@H]1CN([C@@H](C)CO)S(=O)(=O)c2ccc(C#Cc3ccccc3)cc2O[C@H]1CN(C)C(=O)Nc1ccc2c(c1)OCO2	-9
SMILES	miR122 inh
COc1cccc(-c2ccc3c(c2)O[C@@H](CN(C)CC2CC2)[C@@H](C)CN([C@H](C)CO)S3(=O)=O)c1	5
COCC(=O)N(C)C[C@H]1Oc2ncc(C#Cc3ccncc3)cc2C(=O)N([C@H](C)CO)C[C@@H]1C	-7
CCCNC(=O)Nc1ccc2c(c1)OC[C@H](C)NC[C@H](C)[C@H](OC)CN(C)C2=O	-4
C[C@@H]1CN([C@@H](C)CO)S(=O)(=O)c2ccc(-c3ccccc3)cc2O[C@@H]1CN(C)C(=O)CC1CC1	7
COc1ccccc1-c1cnc2c(c1)C(=O)N([C@@H](C)CO)C[C@H](C)[C@H](CN(C)Cc1ccccc1)O2	-9
CCC(=O)Nc1ccc2c(c1)C(=O)N(C)C[C@@H](OC)[C@H](C)CN(Cc1ccccc1OC)[C@@H](C)CO2	2
C[C@H]1CN([C@@H](C)CO)C(=O)c2cc(C#CC3(O)CCCC3)cnc2O[C@@H]1CN(C)Cc1cncnc1	2
C/C=C/c1ccc2c(c1)O[C@@H](CN(C)C(=O)c1ccc3c(c1)OCO3)[C@@H](C)CN([C@@H](C)CO)S2(=O)=O	-1
CCCNC(=O)N(C)C[C@@H]1Oc2ncc(/C=C/c3ccccc3)cc2C(=O)N([C@@H](C)CO)C[C@H]1C	4
CNC(=O)C[C@H]1CC[C@@H]2[C@H](COc3ccc(NC(=O)c4cccc(OC)c4)cc3C(=O)N2C)O1	83*
COc1ccc(OC)c(NS(=O)(=O)c2ccc(N3CCCC3=O)cc2)c1	-120
CCCNC(=O)N(C)C[C@H]1Oc2cc(-c3ccccc3)ccc2S(=O)(=O)N([C@H](C)CO)C[C@@H]1C	-32
C[C@H](CO)N1C[C@H](C)[C@@H](CN(C)C(=O)c2cccc(F)c2)Oc2ncc(-c3cccc(F)c3)cc2C1=O	2
C[C@@H]1CN([C@@H](C)CO)S(=O)(=O)c2ccc(-c3ccccc3)cc2O[C@@H]1CN(C)C(=O)c1ccc2c(c1)OCO2	44*
COc1cccc(C(=O)Nc2ccc3c(c2)C(=O)N(C)[C@@H]2CC[C@@H](CC(=O)N[C@H](C)c4ccccc4)O[C@@H]2CO3)c1	47*
CCCNC(=O)N1C[C@@H](C)[C@@H](OC)CN(C)C(=O)c2cc(NS(=O)(=O)CC)ccc2OC[C@H]1C	-2
C[C@@H]1CN([C@@H](C)CO)S(=O)(=O)c2ccc(C#Cc3ccc(F)cc3)cc2O[C@H]1CN(C)S(=O)(=O)c1cn(C)cn1	-3
C[C@@H]1CN([C@@H](C)CO)C(=O)c2cc(-c3cccc(C#N)c3)cnc2O[C@H]1CN(C)C(=O)C1CCCCC1	2
CCCN(C)C[C@@H]1Oc2cc(C#CCN(C)C)ccc2S(=O)(=O)N([C@H](C)CO)C[C@@H]1C	-5
COc1cccc(C#Cc2ccc3c(c2)O[C@H](CN(C)C(C)=O)[C@@H](C)CN([C@H](C)CO)S3(=O)=O)c1	-13
C[C@H]1CN([C@@H](C)CO)C(=O)c2cc(C#Cc3ccccn3)cnc2O[C@H]1CN(C)C(=O)CCN1CCCCC1	2
C[C@H]1CN([C@@H](C)CO)S(=O)(=O)c2ccc(C#Cc3cccnc3)cc2O[C@H]1CN(C)C(=O)C1CC1	-6
Cc1ccc(-c2ccc3c(c2)O[C@H](CN(C)C(=O)CC2CC2)[C@H](C)CN([C@H](C)CO)S3(=O)=O)cc1	40*
C/C=C/c1cnc2c(c1)C(=O)N([C@@H](C)CO)C[C@H](C)[C@H](CN(C)C(=O)Nc1ccccc1F)O2	2
C[C@@H]1CN([C@@H](C)CO)S(=O)(=O)c2ccc(-c3ccccc3)cc2O[C@H]1CN(C)Cc1cncnc1	-1
C[C@H](CO)N1C[C@H](C)[C@H](CN(C)C(=O)Nc2ccc(F)cc2)Oc2cc(C#CC3(O)CCCC3)ccc2S1(=O)=O	-1
CCCC(=O)Nc1ccc2c(c1)OC[C@H](C)N(C(C)=O)C[C@@H](C)[C@@H](OC)CN(C)C2=O	2
CCCNC(=O)N(C)C[C@@H]1Oc2cc(C#Cc3cccc(F)c3)ccc2S(=O)(=O)N([C@@H](C)CO)C[C@@H]1C	-4

Screening data from PubChem BioAssay.
